Among the test systems are NCI-H23 lung; NCI-H226 lung; NCI-H322M lung; HOP-62 NSCLC; NCI-H460 lung; NCI-H522 lung; A549/ATCC NSCLC; 786-0 renal; COLO 205 colon; DU-145 prostate; K-562 leukemia; MDA-MB-231 breast; RXF 393 renal; SF-268 CNS; SF-295 CNS; SF-539 CNS; UACC-257 melanoma; M14 melanoma; MALME-3M melanoma.
What all share (test): NCI-60 one-dose screen, 48 h (100 = growth as untreated, 0 = no growth, -100 = all killed)
What all share (settings): 10 µM

Each structure is given as a SMILES string. The panel holds about 83,000 compounds, 20% with a hit somewhere; the sample as a whole holds those more often.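 Method: cells in 96-well plates; compound added at one concentration; 48 h incubation; percent growth measured; values under 10 scored active.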 A number with no mark means an inactive call. The source made the active and inactive calls.

As to `CC1=NN(c2ccccc2)C(=O)/C1=C\N1CC(=O)NC1=S`, the growth in the assay with NCI-H23 lung is 98.1%; in the assay on NCI-H226 lung, 98.4%; with NCI-H322M lung it was 108%; in the assay with HOP-62 NSCLC it was 99.5%; with NCI-H460 lung it was 98.6%; with NCI-H522 lung it was 81.7%. Besides, the growth in the assay with A549/ATCC NSCLC was 100%; with 786-0 renal, 104%; in the assay with COLO 205 colon it was 106%; in the assay on DU-145 prostate, 106%; with K-562 leukemia it was 104%; in the assay with MDA-MB-231 breast, 98.3%. For the same compound, the growth with RXF 393 renal is 108%; in the assay with SF-268 CNS it was 101%; with SF-295 CNS, 104%; in the assay on SF-539 CNS, 109%; in the assay on UACC-257 melanoma it was 90.6%; with M14 melanoma, 103%.
Consider `CC1=CC(=O)c2ccccc2C1=O`, for which the growth with NCI-H23 lung is 101%; in the assay with NCI-H226 lung, 101%; with NCI-H322M lung, 99.2%; in the assay on HOP-62 NSCLC it was 105%; in the assay on NCI-H460 lung, 115%; in the assay with NCI-H522 lung, 114%. In addition, the growth in the assay with A549/ATCC NSCLC is 94.1%; in the assay on 786-0 renal, 106%; with DU-145 prostate, 113%; with MDA-MB-231 breast, 98.8%; in the assay with SF-268 CNS, 119%; in the assay on SF-295 CNS, 109%. Moreover, the growth with SF-539 CNS is 104%; with UACC-257 melanoma, 104%; with M14 melanoma, 107%.
For the compound `COc1cc2cc(c1Cl)N(C)C(=O)C[C@H](OC(=O)[C@H](C)N(C)C(C)=O)[C@]1(C)O[C@H]1[C@H](C)[C@@H]1C[C@@](O)(NC(=O)O1)[C@H](OC)C=C/C=C(\C)C2`, the growth with NCI-H23 lung was 31.1%; with NCI-H226 lung it was 3.37% (active); with NCI-H322M lung, 31.5%; with HOP-62 NSCLC, 14%; in the assay on NCI-H460 lung, 2.87% (active); in the assay with NCI-H522 lung it was -60.8% (active). The growth is 38.3% in the assay on A549/ATCC NSCLC; 10.6% in the assay on 786-0 renal; -40.4% (active) in the assay with DU-145 prostate; -2.18% (active) in the assay on K-562 leukemia; 33.7% in the assay with MALME-3M melanoma; -13.1% (active) in the assay on MDA-MB-231 breast. For the same compound, the growth is 13.3% in the assay with RXF 393 renal; 23.5% with SF-268 CNS; -13.8% (active) with SF-295 CNS; -23.5% (active) with SF-539 CNS; 12.4% in the assay on UACC-257 melanoma; -26.2% (active) in the assay with M14 melanoma.
Consider `O=C1c2ccccc2C(=O)N1OCc1ccccc1`, for which the growth in the assay with NCI-H23 lung was 111%; with NCI-H226 lung, 91.4%; in the assay with NCI-H322M lung, 93.4%; in the assay on HOP-62 NSCLC, 95.4%; with NCI-H460 lung it was 113%; in the assay on NCI-H522 lung, 96.5%. Further, the growth was 122% in the assay with A549/ATCC NSCLC; 99.5% with 786-0 renal; 108% in the assay with COLO 205 colon; 112% with DU-145 prostate; 98.2% in the assay on MALME-3M melanoma; 104% with MDA-MB-231 breast. Moreover, the growth with RXF 393 renal is 122%; in the assay on SF-268 CNS it was 106%; in the assay on SF-295 CNS, 110%; in the assay with SF-539 CNS, 102%; with UACC-257 melanoma it was 122%; with M14 melanoma it was 108%.
Consider `CC(=O)c1ccc2c(ccc3ccccc32)c1`, for which the growth in the assay on NCI-H23 lung is 102%; in the assay on NCI-H226 lung, 94%; in the assay with NCI-H322M lung, 105%; in the assay on HOP-62 NSCLC it was 115%; in the assay with NCI-H460 lung it was 101%; with NCI-H522 lung, 93.1%. The growth with A549/ATCC NSCLC was 95.3%; in the assay with 786-0 renal, 91%; in the assay on COLO 205 colon, 111%; in the assay with DU-145 prostate, 111%; in the assay with K-562 leukemia, 90.5%; in the assay with MALME-3M melanoma, 110%. Further, the growth in the assay with MDA-MB-231 breast is 105%; in the assay on SF-268 CNS, 104%; in the assay on SF-295 CNS it was 99.3%; in the assay on SF-539 CNS, 97.5%; with UACC-257 melanoma it was 108%; with M14 melanoma, 89.1%.
Turning to `O=C(N/N=C/c1ccccc1O)Nc1nn[nH]n1`, the growth was 106% with NCI-H23 lung; 96.4% in the assay on NCI-H226 lung; 97% with NCI-H322M lung; 111% in the assay on HOP-62 NSCLC; 102% in the assay on NCI-H460 lung; 95.4% with NCI-H522 lung. The growth in the assay with A549/ATCC NSCLC is 108%; in the assay on 786-0 renal, 108%; in the assay with COLO 205 colon, 109%; in the assay on DU-145 prostate it was 116%; in the assay on K-562 leukemia it was 128%; in the assay with MDA-MB-231 breast it was 102%. Besides, the growth was 113% in the assay on SF-268 CNS; 102% in the assay on SF-295 CNS; 96.9% in the assay with SF-539 CNS; 104% in the assay on UACC-257 melanoma; 103% in the assay on M14 melanoma.
On to `CN(C)C(C)(C)CC(C)(C)C`, for which the growth in the assay on NCI-H23 lung was 103%; in the assay with NCI-H226 lung, 99.7%; with NCI-H322M lung, 116%; in the assay on HOP-62 NSCLC, 104%; in the assay with NCI-H460 lung it was 108%; in the assay on A549/ATCC NSCLC it was 108%. Moreover, the growth in the assay with 786-0 renal is 100%; in the assay with COLO 205 colon it was 106%; with DU-145 prostate, 99.5%; in the assay with K-562 leukemia it was 96.5%; with MALME-3M melanoma it was 94.2%; in the assay with MDA-MB-231 breast, 101%. The growth in the assay with RXF 393 renal is 103%; in the assay with SF-268 CNS, 103%; in the assay on SF-295 CNS, 104%; with SF-539 CNS, 94.1%; in the assay with UACC-257 melanoma it was 117%; in the assay with M14 melanoma it was 105%.
For `CC1(O)CCCCC1O` (stereo not drawn), the growth in the assay on NCI-H23 lung was 103%; in the assay on NCI-H226 lung, 104%; in the assay with NCI-H322M lung it was 104%; in the assay on HOP-62 NSCLC, 95.9%; with NCI-H460 lung, 109%; with NCI-H522 lung, 91.8%. The growth with 786-0 renal was 102%; in the assay with COLO 205 colon, 108%; with DU-145 prostate, 115%; with K-562 leukemia it was 94.6%; with MALME-3M melanoma, 106%; in the assay with MDA-MB-231 breast it was 108%. Further, the growth is 112% in the assay on RXF 393 renal; 106% with SF-268 CNS; 110% in the assay with SF-295 CNS; 97% in the assay on SF-539 CNS; 83.4% with UACC-257 melanoma; 104% with M14 melanoma.
As for `O=C1C=CC2=C3c4cc(O)c(O)cc4CC3(O)COC2=C1O` (stereo not drawn), the growth in the assay on NCI-H23 lung was 117%; in the assay on NCI-H226 lung, 95.1%; in the assay on NCI-H322M lung, 107%; in the assay on HOP-62 NSCLC, 100%; in the assay on NCI-H460 lung, 89.8%; with NCI-H522 lung, 84.5%. The growth in the assay on 786-0 renal was 92.1%; in the assay on COLO 205 colon it was 98.6%; in the assay on DU-145 prostate it was 119%; with K-562 leukemia it was 108%; in the assay with MALME-3M melanoma it was 124%; in the assay with MDA-MB-231 breast, 99.1%. Besides, the growth in the assay on SF-268 CNS is 107%; in the assay on SF-295 CNS, 107%; in the assay on SF-539 CNS, 90%; with M14 melanoma, 102%.
As for `S=C1NCc2cncnc2N1`, the growth with NCI-H23 lung is 109%; with NCI-H226 lung, 101%; with NCI-H322M lung it was 114%; in the assay with HOP-62 NSCLC, 93.5%; with NCI-H460 lung it was 106%; with A549/ATCC NSCLC, 98.2%. In addition, the growth in the assay with 786-0 renal was 106%; in the assay with COLO 205 colon it was 111%; in the assay with DU-145 prostate it was 112%; with K-562 leukemia, 93%; with MALME-3M melanoma, 112%; in the assay on MDA-MB-231 breast, 132%. For the same compound, the growth with RXF 393 renal is 105%; with SF-268 CNS, 107%; in the assay with SF-295 CNS, 94.2%; with SF-539 CNS it was 92.7%; in the assay on M14 melanoma, 103%.
